# Experimental data as given in PubChem BioAssay (EPA / NIEHS).
# Records with an inconclusive call do not appear. Where a structure was tested more than once in an assay, its records may differ in their call. Calls of active or inactive are those of the source. The calls were made as follows, unless noted: active = hit-call score of the fitted dose curve at least 0.9, where 1 is the maximum; inconclusive = response in the unintended direction; inactive = score below 0.9.
# What was measured:
# [1] = CEETOX_H295R_MTT_cell_viability: Viability Assessment in the CeeTox HT-H295R MTT Assay (AID 2283718; active = hit-call score of the fitted dose curve at least 0.9, where 1 is the maximum; inactive = score below 0.9;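 as to AC50: curve fitted both ways so AC50 may mark viability loss or gain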)
# Outline: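 MTT reduction (0.5 mg/ml, 4 h at 37 C; absorbance at 570 and 650 nm) gave viability as background-corrected percent change versus controls. H295R cells had 48 h forskolin (10 uM) prestimulation, then 48 h chemical exposure at 0.1% DMSO.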
# [2] = ACEA_ER_AUC_viability: ACEA Biosciences xCELLigence Real-Time Cell Analysis on Estrogen Receptor Agonism for Viability (AID 2283782);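 also: hit means loss of impedance signal meaning reduced cell growth or viability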
# Outline: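 T-47D; phenol red-free RPMI1640 + 10% CS-FBS; 8 conc., 1:4 serial, max 100 uM final, ≤0.5% DMSO; n = 2; continuous exposure; impedance monitored to 80 h post-dose; AUC vs DMSO.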
# [3] = ACEA_AR_agonist_AUC_viability: ACEA Biosciences xCELLigence Real-Time Cell Analysis on Androgen Receptor Agonism for Viability (AID 2283775);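 as to AC50: viability read 80 hours after compound addition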
# Outline: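 Real-time impedance tracking of 22Rv1 growth, readings every 5 min for 5 h then hourly; area-under-curve viability endpoint at 80 hours, relative to DMSO. Compounds at eight concentrations, 1:4 steps, top 100 uM, n = 2.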
# [4] = Tanguay_ZF_120hpf_ActivityScore_legacy: (Legacy) Oregon State University Tanguay Lab 120 Hour Post-fertilization zebrafish Assay Score for Activity (AID 2283742)
# Outline: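 Embryos are staged, enzymatically dechorionated at 4 hpf, placed individually at 6 hpf, then held in test chemical (0.64% DMSO) at 28C until 120 hpf. Mortality and malformations are scored by brightfield, with non-mortality endpoints skipped for dead embryos.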
# [5] = target: Luciferin 4-monooxygenase (Photinus pyralis) (UniProt P08659); experiment: CCTE_Simmons_QuantiLum_inhib_2: CCTE's Firefly Luciferase Inhibition Assay, Simmons Lab (AID 2283767);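 as to AC50: potency for inhibitors that lower luciferase luminescence relative to DMSO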
# Sequence of Luciferin 4-monooxygenase (Photinus pyralis) (P08659 whole entry, looked up): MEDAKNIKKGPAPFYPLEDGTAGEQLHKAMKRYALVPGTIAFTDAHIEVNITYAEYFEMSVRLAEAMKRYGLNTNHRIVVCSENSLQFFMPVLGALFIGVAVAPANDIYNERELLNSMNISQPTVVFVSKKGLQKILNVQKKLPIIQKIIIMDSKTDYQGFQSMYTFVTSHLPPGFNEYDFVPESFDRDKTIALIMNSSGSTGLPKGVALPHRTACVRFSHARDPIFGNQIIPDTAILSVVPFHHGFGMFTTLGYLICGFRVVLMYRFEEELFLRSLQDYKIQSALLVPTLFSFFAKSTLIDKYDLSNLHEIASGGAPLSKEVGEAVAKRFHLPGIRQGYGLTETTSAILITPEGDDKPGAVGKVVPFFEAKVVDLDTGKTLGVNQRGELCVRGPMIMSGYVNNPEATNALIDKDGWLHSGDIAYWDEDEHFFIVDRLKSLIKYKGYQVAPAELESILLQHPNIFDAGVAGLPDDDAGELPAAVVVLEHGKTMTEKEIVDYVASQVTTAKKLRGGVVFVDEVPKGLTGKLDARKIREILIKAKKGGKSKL
# Outline: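 Cell-free recombinant firefly luciferase (5 ng/well) in 200mM potassium phosphate with 1 mg/ml BSA, 30 min at 37C with 8 concentrations from 5 nM to 87.5 uM [final], 0.5% DMSO. Luminescence read after D-luciferin (150uM)/dATP (147uM) reagent injection, pH 7.8; triplicates.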
# [6] = target: zebrafish Estrogen Receptor (ESR1), esr1 (gene 259252) (UniProt P57717); experiment: ATG_zfER1_XSP1: Attagene TRANS-FACTORIAL Multi-Species (XSP1) HepG2 Assay for zebrafish Estrogen Receptor (ESR1) (AID 2283772)
# Sequence of zebrafish Estrogen Receptor (ESR1), esr1 (gene 259252) (P57717 whole entry, looked up, the tested form may be a part): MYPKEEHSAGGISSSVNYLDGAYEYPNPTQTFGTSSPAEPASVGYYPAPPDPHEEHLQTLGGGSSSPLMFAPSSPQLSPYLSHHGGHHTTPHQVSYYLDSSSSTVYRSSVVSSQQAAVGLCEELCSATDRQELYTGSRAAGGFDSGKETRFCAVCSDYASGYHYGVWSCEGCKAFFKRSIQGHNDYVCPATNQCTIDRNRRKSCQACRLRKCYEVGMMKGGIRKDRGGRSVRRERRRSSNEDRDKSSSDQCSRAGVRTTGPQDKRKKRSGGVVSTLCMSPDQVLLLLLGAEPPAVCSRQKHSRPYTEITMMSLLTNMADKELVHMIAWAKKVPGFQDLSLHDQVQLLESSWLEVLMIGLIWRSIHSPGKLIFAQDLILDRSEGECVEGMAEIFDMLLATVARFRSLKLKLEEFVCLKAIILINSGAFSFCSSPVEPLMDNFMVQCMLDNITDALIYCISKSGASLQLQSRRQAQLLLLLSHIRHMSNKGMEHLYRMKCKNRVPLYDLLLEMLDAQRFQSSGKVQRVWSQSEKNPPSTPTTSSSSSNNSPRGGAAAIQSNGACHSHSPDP
# Outline: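 Reporter mRNA induction, gauged via RT-PCR/capillary electrophoresis fluorescence relative to DMSO controls, in HepG2 cells transiently carrying GAL4-UAS reporter units; 24 h dosing.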
# [7] = system: zebrafish Estrogen Receptor (ESR2B), gene 317733; experiment: ATG_zfER2b_XSP1: Attagene TRANS-FACTORIAL Multi-Species (XSP1) HepG2 Assay for zebrafish Estrogen Receptor (ESR2B) (AID 2283773)
# Outline: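 Gain-of-signal endpoint relative to DMSO: reporter transcript levels quantified by RT-PCR and capillary electrophoresis after 24 h compound exposure of HepG2 cells expressing a zebrafish ER2b-Gal4 chimera.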
# [8] = system: frog Estrogen Receptor (ESR2), gene 100174814; experiment: ATG_frER2_XSP1: Attagene TRANS-FACTORIAL Multi-Species (XSP1) HepG2 Assay for frog Estrogen Receptor (ESR2) (AID 2283774)
# Outline: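 Transactivation of an exogenous receptor-Gal4 fusion is tracked in transfected HepG2 cells via induced reporter transcript levels. After 24 h treatment, RT-PCR with capillary electrophoresis quantifies signal gain over DMSO.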
# [9] = system: frog Estrogen Receptor (ESR1), gene 398734; experiment: ATG_frER1_XSP1: Attagene TRANS-FACTORIAL Multi-Species (XSP1) HepG2 Assay for frog Estrogen Receptor (ESR1) (AID 2283777)
# Outline: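 Human hepatoma HepG2 cells carried transiently transfected multiplexed Gal4-driven reporters and were exposed to test chemicals for 24 hours. Transcripts were quantified by fluorescent RT-PCR with capillary electrophoresis, referenced to DMSO.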
# [10] = system: zebrafish Estrogen Receptor (ESR2A), gene 317734; experiment: ATG_zfER2a_XSP1: Attagene TRANS-FACTORIAL Multi-Species (XSP1) HepG2 Assay for zebrafish Estrogen Receptor (ESR2A) (AID 2283778)
# Outline: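 Cells were transfected, dosed for 24 h, then total RNA was isolated. After oligo(dT) reverse transcription, reporter sequences were amplified, FAM-labelled by primer extension, digested with HpaI and sized by capillary electrophoresis; DMSO served as baseline.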
# [11] = target: chicken Estrogen Receptor (ESR1), ESR1 (gene 396099) (UniProt P06212); experiment: ATG_chERa_XSP1: Attagene TRANS-FACTORIAL Multi-Species (XSP1) HepG2 Assay for chicken Estrogen Receptor (ESR1) (AID 2283779)
# Sequence of chicken Estrogen Receptor (ESR1), ESR1 (gene 396099) (P06212 whole entry, looked up, the tested form may be a part): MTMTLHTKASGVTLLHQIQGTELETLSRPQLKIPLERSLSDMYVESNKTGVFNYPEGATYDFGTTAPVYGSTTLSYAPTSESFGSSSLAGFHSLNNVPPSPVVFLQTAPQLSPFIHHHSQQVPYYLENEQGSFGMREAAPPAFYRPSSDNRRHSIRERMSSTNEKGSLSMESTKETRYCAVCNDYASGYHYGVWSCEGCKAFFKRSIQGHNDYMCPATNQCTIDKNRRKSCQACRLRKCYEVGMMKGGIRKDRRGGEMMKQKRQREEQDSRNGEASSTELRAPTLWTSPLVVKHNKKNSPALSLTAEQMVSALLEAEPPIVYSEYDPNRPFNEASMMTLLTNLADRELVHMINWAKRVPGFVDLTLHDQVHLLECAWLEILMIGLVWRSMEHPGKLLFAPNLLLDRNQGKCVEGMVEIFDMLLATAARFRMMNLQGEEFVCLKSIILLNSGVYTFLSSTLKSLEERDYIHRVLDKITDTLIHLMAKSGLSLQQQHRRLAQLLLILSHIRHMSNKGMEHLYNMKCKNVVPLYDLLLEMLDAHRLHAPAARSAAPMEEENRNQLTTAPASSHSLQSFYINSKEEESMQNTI
# Outline: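 Human liver HepG2, transient MRTU transfection (NR-Gal4 chimeras, GAL4-UAS reporters); 24 h compound exposure; 3 nM 6-alpha-fluorotestosterone in medium. Total RNA → RT-PCR → 6-FAM primer extension → HpaI → CE. Positive direction vs DMSO baseline.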
# [12] = target: Estrogen receptor (Homo sapiens) (UniProt P03372); experiment: ATG_hERa_XSP1: Attagene TRANS-FACTORIAL Multi-Species (XSP1) HepG2 Assay for human Estrogen Receptor (ESR1) (AID 2283780)
# Sequence of Estrogen receptor (Homo sapiens) (P03372 whole entry, looked up, the tested form may be a part): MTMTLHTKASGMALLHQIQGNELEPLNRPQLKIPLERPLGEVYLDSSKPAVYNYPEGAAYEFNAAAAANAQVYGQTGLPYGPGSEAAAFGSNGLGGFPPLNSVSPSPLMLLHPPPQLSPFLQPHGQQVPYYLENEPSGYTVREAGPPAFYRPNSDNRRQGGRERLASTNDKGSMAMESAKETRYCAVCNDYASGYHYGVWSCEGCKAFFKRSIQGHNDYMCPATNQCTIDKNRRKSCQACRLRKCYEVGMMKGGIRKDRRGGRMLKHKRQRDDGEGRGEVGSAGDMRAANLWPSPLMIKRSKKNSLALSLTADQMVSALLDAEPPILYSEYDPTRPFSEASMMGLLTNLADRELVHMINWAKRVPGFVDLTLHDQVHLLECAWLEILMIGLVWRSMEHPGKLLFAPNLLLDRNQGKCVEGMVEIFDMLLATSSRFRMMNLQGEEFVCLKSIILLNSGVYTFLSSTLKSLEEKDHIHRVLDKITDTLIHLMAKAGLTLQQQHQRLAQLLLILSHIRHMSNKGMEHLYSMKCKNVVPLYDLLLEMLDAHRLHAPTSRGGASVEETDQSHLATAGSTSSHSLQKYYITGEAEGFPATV
# Outline: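 HepG2 cells transiently transfected with GAL4-UAS reporter units and chimeric NR-Gal4 constructs; 24 h after dosing, reporter mRNA quantified by RT-PCR and capillary electrophoresis. Medium contained 3 nM 6-alpha-fluorotestosterone; activity fitted as gain-of-signal versus DMSO.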
# [13] = system: turtle Estrogen Receptor (ESR1), gene 101933533; experiment: ATG_trERa_XSP1: Attagene TRANS-FACTORIAL Multi-Species (XSP1) HepG2 Assay for turtle Estrogen Receptor (ESR1) (AID 2283781)
# Outline: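 Activity was taken as gain of reporter transcript over DMSO controls. HepG2 cells carrying GAL4-UAS-driven reporters were exposed for 24 h before RNA was extracted and reporter sequences were measured by fluorescence after capillary separation.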
# [14] = target: GAL4 Transcription Factor (Internal Marker), GAL4 (gene 855828) (UniProt P04386); experiment: ATG_GAL4_XSP1: Attagene TRANS-FACTORIAL Multi-Species (XSP1) HepG2 Assay for GAL4 Transcription Factor (Internal Marker) (AID 2283789)
# Sequence of GAL4 Transcription Factor (Internal Marker), GAL4 (gene 855828) (P04386 whole entry, looked up, the tested form may be a part): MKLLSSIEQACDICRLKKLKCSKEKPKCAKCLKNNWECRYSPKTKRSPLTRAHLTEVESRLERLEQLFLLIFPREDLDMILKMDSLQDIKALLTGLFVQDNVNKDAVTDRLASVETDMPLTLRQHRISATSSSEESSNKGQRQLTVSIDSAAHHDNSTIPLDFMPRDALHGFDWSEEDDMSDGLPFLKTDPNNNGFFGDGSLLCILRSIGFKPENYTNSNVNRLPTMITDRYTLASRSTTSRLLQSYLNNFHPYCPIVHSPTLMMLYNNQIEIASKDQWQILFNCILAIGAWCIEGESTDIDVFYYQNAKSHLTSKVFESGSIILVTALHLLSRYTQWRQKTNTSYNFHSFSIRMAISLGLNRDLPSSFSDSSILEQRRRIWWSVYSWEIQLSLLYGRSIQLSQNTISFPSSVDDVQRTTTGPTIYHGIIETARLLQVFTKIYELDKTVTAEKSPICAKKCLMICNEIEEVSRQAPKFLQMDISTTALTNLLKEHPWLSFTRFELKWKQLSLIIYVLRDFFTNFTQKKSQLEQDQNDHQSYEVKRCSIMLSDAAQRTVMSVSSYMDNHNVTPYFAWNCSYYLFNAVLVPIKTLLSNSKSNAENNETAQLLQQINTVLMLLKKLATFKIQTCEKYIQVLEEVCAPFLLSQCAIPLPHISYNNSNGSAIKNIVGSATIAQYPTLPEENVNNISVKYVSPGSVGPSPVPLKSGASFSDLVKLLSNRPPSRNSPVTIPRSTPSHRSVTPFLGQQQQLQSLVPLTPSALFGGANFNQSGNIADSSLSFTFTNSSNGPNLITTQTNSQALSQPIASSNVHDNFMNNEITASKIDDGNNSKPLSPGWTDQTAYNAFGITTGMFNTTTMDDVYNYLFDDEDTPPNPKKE
# Outline: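 HepG2 cells transiently transfected with multiplexed GAL4-UAS reporter units were exposed for 24 h with 3 nM 6-alpha-fluorotestosterone present. Reporter mRNA was quantified by RT-PCR, FAM labelling, HpaI digestion and capillary electrophoresis; background-control readout, gain-of-signal versus DMSO.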
# [15] = ATG_M_06_XSP1: Attagene TRANS-FACTORIAL Multi-Species (XSP1) HepG2 Assay for M06 Transcription Factor (Internal Marker) (AID 2283790)
# Outline: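 Transfected HepG2 multi-reporter system treated 24 h in the presence of 3 nM 6-alpha-fluorotestosterone. The M06 internal marker transcript was quantified by RT-PCR with capillary electrophoresis as a background control, and gain of signal was scored versus DMSO.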
# [16] = ATG_M_61_XSP1: Attagene TRANS-FACTORIAL Multi-Species (XSP1) HepG2 Assay for M61 Transcription Factor (Internal Marker) (AID 2283797)
# Outline: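 HepG2 cells transiently transfected with multiplexed GAL4-driven reporter units, dosed 24 h with 3 nM 6-alpha-fluorotestosterone present. Reporter mRNA quantified by RT-PCR, 6-FAM labelling, HpaI digestion and capillary electrophoresis; internal-marker background control, gain of signal versus DMSO.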
# [17] = ACEA_AR_antagonist_AUC_viability: ACEA Biosciences xCELLigence Real-Time Cell Analysis on Androgen Receptor Antagonism for Viability (AID 2283776);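 also: 22Rv1 human prostate cancer cells growing on impedance electrode plates; hits lower the growth signal relative to DMSO meaning cytotoxicity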
# Outline: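 Real-time electrical impedance tracks 22Rv1 proliferation after continuous compound exposure (top 100 uM final, 1:4 steps, 8 concentrations). The 80 h area-under-curve serves as the cytotoxicity readout relative to DMSO.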
# [18] = STM_H9_NormalizedViability: Cytotoxicity Assessment at 120 hours in the Stemina devTOX quickPredict H9 human embryonic stem cell (hESC)-based Assay (AID 2283784)
# Outline: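 Pluripotent H9 hESCs were exposed, with chemical and media replaced every 24 h. Viability was read by CellTiter-Fluor fluorescence, background-corrected and normalized to the 0.1% DMSO neutral control per plate. Loss of signal was fitted.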
smiles,measurement,setting,value
COc1ccc(C(=O)/C(Br)=C\C(=O)O)cc1,AC50,[1],76.4 µM (active)
same,AC50,[2],29.2 µM (active)
CC(=O)OC(C)c1ccccc1 (stereo not drawn),outcome,[3],inactive
Nc1ccc(C(=O)O)cc1,outcome,[4],inactive
CCCCCCCCCCCCc1ccc(O)cc1,outcome,[5],inactive
same,AC50,[3],16.6 µM (active)
COC(=O)c1ccccc1C,outcome,[5],inactive
CC(C)(C)NC(=O)[C@H]1CC[C@H]2[C@@H]3CC[C@H]4NC(=O)C=C[C@]4(C)[C@H]3CC[C@]12C,outcome,[1],inactive
same,outcome,[6],inactive
same,AC50,[7],67.2 µM (active)
same,AC50,[8],38.1 µM (active)
same,AC50,[3],78 µM (active)
same,outcome,[3],inactive
same,outcome,[9],inactive
same,outcome,[10],inactive
same,outcome,[11],inactive
same,outcome,[12],inactive
same,outcome,[13],inactive
same,outcome,[14],inactive
same,outcome,[15],inactive
same,outcome,[16],inactive
CCCCCCCOC(=O)c1ccc(O)cc1,AC50,[5],76.7 µM (active)
same,outcome,[17],inactive
CCCC=C(C=O)CC,outcome,[1],inactive
same,outcome,[3],inactive
same,outcome,[2],inactive
c1ccc(Nc2cccc3ccccc23)cc1,AC50,[5],53.8 µM (active)
same,outcome,[3],inactive
same,AC50,[2],81.4 µM (active)
CC(CCC(=O)O)(c1ccc(O)cc1)c1ccc(O)cc1,outcome,[5],inactive
same,AC50,[17],1.24 µM (active)
same,AC50,[18],0.0494 µM (active)
CC1=CC=C(C(C)C)CC1,outcome,[3],inactive
Cc1ccc([N+](=O)[O-])cc1N,outcome,[4],inactive
same,outcome,[3],inactive
C1CNCCN1,outcome,[4],inactive
same,outcome,[3],inactive
same,outcome,[2],inactive
CCCCC1C(=O)N(c2ccccc2)N(c2ccccc2)C1=O,outcome,[1],inactive
same,outcome,[5],inactive
O=C(O)c1cc(O)c2ccccc2c1O,outcome,[1],inactive
same,AC50,[5],39.9 µM (active)
same,outcome,[3],inactive
same,AC50,[2],26 µM (active)
CCc1occc(=O)c1O,outcome,[5],inactive
same,outcome,[3],inactive
same,outcome,[2],inactive
CCOC(=O)c1ccccc1C,outcome,[3],inactive
C=CC(=O)OCCCCCCOC(=O)C=C,outcome,[1],inactive
same,AC50,[2],85.3 µM (active)
COc1ccc(-c2coc3cc(O)cc(O)c3c2=O)cc1,outcome,[1],inactive
same,AC50,[5],9.08 µM (active)
same,outcome,[3],inactive
same,AC50,[17],0.86 µM (active)
CC(C)(C)C1CCC(=O)CC1,outcome,[3],inactive
CCCCCCCCCCCCCCCCCCOS(=O)(=O)O,outcome,[3],inactive
CC(C)(c1ccccc1)c1ccc(Nc2ccc(C(C)(C)c3ccccc3)cc2)cc1,AC50,[1],86 µM (active)
same,AC50,[5],53.8 µM (active)
same,outcome,[3],inactive
same,AC50,[17],11.4 µM (active)
CC(C)c1ccc(O)c(C(C)C)c1,outcome,[1],inactive
same,outcome,[5],inactive
same,outcome,[3],inactive
